Source: the supplement of paper PMC13380429

Tests used:
[1] = test system: Vero E6 infected with SARS-CoV-2; test: inhibition of SARS-CoV-2 cytopathic effect; higher = more antiviral protection, active = above 15; conditions: 48 h
[2] = test system: Vero E6 infected with SARS-CoV-2; test: morphology score (similarity to uninfected cells); higher = more like uninfected cells; conditions: 24 h
[3] = test system: Vero E6 infected with SARS-CoV-2; test: SARS-CoV-2 infection rate relative to infected DMSO; higher = more infection, active = 60 or less; conditions: 24 h

CC(C)(N)Cc1ccccc1 [phentermine]
inactive: inhibition of SARS-CoV-2 cytopathic effect ([1]; 1 nM) 2.16% | inhibition of SARS-CoV-2 cytopathic effect ([1]; 8.33 nM) 1.33% | inhibition of SARS-CoV-2 cytopathic effect ([1]; 100 nM) 2.37% | inhibition of SARS-CoV-2 cytopathic effect ([1]; 833.33 nM) 3.73% | inhibition of SARS-CoV-2 cytopathic effect ([1]; 10000 nM) 1.23%

O=[N+]([O-])c1ccc([As](=O)(O)O)cc1 [nitarsone]
inactive: inhibition of SARS-CoV-2 cytopathic effect ([1]; 1 nM) -0.01% | inhibition of SARS-CoV-2 cytopathic effect ([1]; 8.33 nM) 1.59% | inhibition of SARS-CoV-2 cytopathic effect ([1]; 100 nM) 0.4%

C[C@]1(COc2ccc(N3CCC(Oc4ccc(OC(F)(F)F)cc4)CC3)cc2)Cn2cc([N+](=O)[O-])nc2O1 [delamanid]
inactive: inhibition of SARS-CoV-2 cytopathic effect ([1]; 1 nM) -0.82% | inhibition of SARS-CoV-2 cytopathic effect ([1]; 8.33 nM) 0.01% | inhibition of SARS-CoV-2 cytopathic effect ([1]; 100 nM) -1.12% | inhibition of SARS-CoV-2 cytopathic effect ([1]; 833.33 nM) 2.83% | inhibition of SARS-CoV-2 cytopathic effect ([1]; 10000 nM) 1.84%

COc1cc(C(=O)NS(=O)(=O)c2ccccc2C)ccc1Cc1cn(C)c2ccc(NC(=O)OC3CCCC3)cc12 [zafirlukast]
inactive: inhibition of SARS-CoV-2 cytopathic effect ([1]; 1 nM) -1.22% | inhibition of SARS-CoV-2 cytopathic effect ([1]; 8.33 nM) -0.73% | inhibition of SARS-CoV-2 cytopathic effect ([1]; 100 nM) 0.48% | inhibition of SARS-CoV-2 cytopathic effect ([1]; 833.33 nM) 0.88% | inhibition of SARS-CoV-2 cytopathic effect ([1]; 10000 nM) -2.73%

CC(C)C[C@H](NC(=O)[C@@H]1CCCN1)C(=O)NCC(N)=O [prolylleucylglycinamide] (10 µM)
inactive: SARS-CoV-2 infection rate [3] 99%
0.103: morphology score [2]

CN(C)C(=S)SSC(=S)N(C)C [thiram]
inactive: inhibition of SARS-CoV-2 cytopathic effect ([1]; 1 nM) 5.06% | inhibition of SARS-CoV-2 cytopathic effect ([1]; 8.33 nM) 3.58% | inhibition of SARS-CoV-2 cytopathic effect ([1]; 100 nM) -8.77%

N[C@@]1(C(=O)O)CC[C@H]2[C@H](C(=O)O)[C@H]21 [eglumetad]
inactive: inhibition of SARS-CoV-2 cytopathic effect ([1]; 1 nM) 0.4% | inhibition of SARS-CoV-2 cytopathic effect ([1]; 8.33 nM) -0.24% | inhibition of SARS-CoV-2 cytopathic effect ([1]; 100 nM) -0.34% | inhibition of SARS-CoV-2 cytopathic effect ([1]; 833.33 nM) -0.18% | inhibition of SARS-CoV-2 cytopathic effect ([1]; 10000 nM) 2.06%

CC(C)(C)c1cc(C=C(C#N)C#N)cc(Br)c1O (10 µM)
0.14: morphology score [2]
inactive: SARS-CoV-2 infection rate [3] 108%

CN(Cc1ccccc1)C(=O)[C@H](Cc1ccc2ccccc2c1)NC(=O)[C@@H]1CCCN1C(=O)Nc1ccccc1[N+](=O)[O-]
inactive: inhibition of SARS-CoV-2 cytopathic effect ([1]; 1 nM) -0.58% | inhibition of SARS-CoV-2 cytopathic effect ([1]; 8.33 nM) 2.06% | inhibition of SARS-CoV-2 cytopathic effect ([1]; 100 nM) 3.45% | inhibition of SARS-CoV-2 cytopathic effect ([1]; 833.33 nM) 5.13% | inhibition of SARS-CoV-2 cytopathic effect ([1]; 10000 nM) 1.31%

O=C(O)Cn1c2c(c3cc(F)ccc31)CN(C(=O)c1cccc3ccccc13)CC2 [setipiprant]
inactive: inhibition of SARS-CoV-2 cytopathic effect ([1]; 1 nM) -1.54% | inhibition of SARS-CoV-2 cytopathic effect ([1]; 8.33 nM) -1.86% | inhibition of SARS-CoV-2 cytopathic effect ([1]; 100 nM) -0.37% | inhibition of SARS-CoV-2 cytopathic effect ([1]; 833.33 nM) -0.82% | inhibition of SARS-CoV-2 cytopathic effect ([1]; 10000 nM) -0.76%

CCOc1cc(N)c(Cl)cc1C(=O)NCC1CN(Cc2ccc(F)cc2)CCO1 (stereo unspecified) [mosapride]
inactive: inhibition of SARS-CoV-2 cytopathic effect ([1]; 1 nM) 0.88% | inhibition of SARS-CoV-2 cytopathic effect ([1]; 8.33 nM) 2.99% | inhibition of SARS-CoV-2 cytopathic effect ([1]; 100 nM) 3.38% | inhibition of SARS-CoV-2 cytopathic effect ([1]; 833.33 nM) 2.51% | inhibition of SARS-CoV-2 cytopathic effect ([1]; 10000 nM) 6.25%

O=S(=O)(c1ccccc1)N(CC(F)(F)F)c1ccc(C(O)(C(F)(F)F)C(F)(F)F)cc1 (10 µM)
0.0275: morphology score [2]
inactive: SARS-CoV-2 infection rate [3] 104%

COc1c2occc2c(OC)c2c(=O)cc(C)oc12 [khellin]
inactive: inhibition of SARS-CoV-2 cytopathic effect ([1]; 1 nM) 3.97% | inhibition of SARS-CoV-2 cytopathic effect ([1]; 8.33 nM) -0.75% | inhibition of SARS-CoV-2 cytopathic effect ([1]; 100 nM) -0.95% | inhibition of SARS-CoV-2 cytopathic effect ([1]; 833.33 nM) -3.54% | inhibition of SARS-CoV-2 cytopathic effect ([1]; 10000 nM) -0.89%

O=C(Nc1ccccc1)c1cc([N+](=O)[O-])ccc1Cl
inactive: inhibition of SARS-CoV-2 cytopathic effect ([1]; 1 nM) 1.34% | inhibition of SARS-CoV-2 cytopathic effect ([1]; 8.33 nM) 2.14% | inhibition of SARS-CoV-2 cytopathic effect ([1]; 100 nM) 0.85% | inhibition of SARS-CoV-2 cytopathic effect ([1]; 833.33 nM) -0.67% | inhibition of SARS-CoV-2 cytopathic effect ([1]; 10000 nM) -0.39%

CC[C@H](C(=O)N1CCCC[C@H]1C(=O)O[C@H](CCc1ccc(OC)c(OC)c1)c1cccc(OCC(=O)NCCNC(=O)COc2cccc([C@@H](CCc3ccc(OC)c(OC)c3)OC(=O)[C@@H]3CCCCN3C(=O)[C@@H](CC)c3cc(OC)c(OC)c(OC)c3)c2)c1)c1cc(OC)c(OC)c(OC)c1
inactive: inhibition of SARS-CoV-2 cytopathic effect ([1]; 1 nM) -3.12% | inhibition of SARS-CoV-2 cytopathic effect ([1]; 8.33 nM) -1.9% | inhibition of SARS-CoV-2 cytopathic effect ([1]; 100 nM) -0.97%

CCC(CC)CC1(C(=O)Nc2ccccc2SC(=O)C(C)C)CCCCC1 [dalcetrapib]
inactive: inhibition of SARS-CoV-2 cytopathic effect ([1]; 1 nM) -1.76% | inhibition of SARS-CoV-2 cytopathic effect ([1]; 8.33 nM) -0.46% | inhibition of SARS-CoV-2 cytopathic effect ([1]; 100 nM) -1.34% | inhibition of SARS-CoV-2 cytopathic effect ([1]; 833.33 nM) -4.44% | inhibition of SARS-CoV-2 cytopathic effect ([1]; 10000 nM) -2.5%

CC(=O)Nc1cc([As](=O)(O)O)ccc1O [acetarsol]
inactive: inhibition of SARS-CoV-2 cytopathic effect ([1]; 1 nM) 0.15% | inhibition of SARS-CoV-2 cytopathic effect ([1]; 8.33 nM) 0.13% | inhibition of SARS-CoV-2 cytopathic effect ([1]; 100 nM) 1.84%

Cc1cc(N2CCCCC2)nc2ccccc12 (10 µM)
inactive: SARS-CoV-2 infection rate [3] 93%
0.282: morphology score [2]

O=C(CN1C(=O)C2(CCCC2)NC[C@H]1c1cc(F)cc(F)c1)Nc1ccc2c(c1)C[C@@]1(C2)C(=O)Nc2ncccc21
inactive: inhibition of SARS-CoV-2 cytopathic effect ([1]; 1 nM) -6.85% | inhibition of SARS-CoV-2 cytopathic effect ([1]; 8.33 nM) -7.92% | inhibition of SARS-CoV-2 cytopathic effect ([1]; 100 nM) -8.42% | inhibition of SARS-CoV-2 cytopathic effect ([1]; 833.33 nM) -6.83% | inhibition of SARS-CoV-2 cytopathic effect ([1]; 10000 nM) -2.55%

C[C@@H]1O[C@@H](O[C@@H]2[C@@H](O)[C@H](OCCc3ccc(O)c(O)c3)O[C@H](CO)[C@H]2OC(=O)/C=C/c2ccc(O)c(O)c2)[C@H](O)[C@H](O)[C@H]1O [verbascoside]
inactive: inhibition of SARS-CoV-2 cytopathic effect ([1]; 1 nM) -0.06% | inhibition of SARS-CoV-2 cytopathic effect ([1]; 8.33 nM) -0.95% | inhibition of SARS-CoV-2 cytopathic effect ([1]; 100 nM) 0.7% | inhibition of SARS-CoV-2 cytopathic effect ([1]; 833.33 nM) -1.19% | inhibition of SARS-CoV-2 cytopathic effect ([1]; 10000 nM) -1.48%

O=[N+]([O-])c1cc([As](=O)(O)O)ccc1O [roxarsone]
inactive: inhibition of SARS-CoV-2 cytopathic effect ([1]; 1 nM) -3.44% | inhibition of SARS-CoV-2 cytopathic effect ([1]; 8.33 nM) -2.76% | inhibition of SARS-CoV-2 cytopathic effect ([1]; 100 nM) -4.83%

NCCC[C@H](N)CC(=O)N[C@H]1CNC(=O)[C@H]([C@H]2C[C@H](O)NC(N)=N2)NC(=O)/C(=C/NC(N)=O)NC(=O)[C@H](CO)NC(=O)[C@H](CO)NC1=O [viomycin]
inactive: inhibition of SARS-CoV-2 cytopathic effect ([1]; 1 nM) 2.35% | inhibition of SARS-CoV-2 cytopathic effect ([1]; 8.33 nM) 1% | inhibition of SARS-CoV-2 cytopathic effect ([1]; 100 nM) -1.8%

CN(C)CCc1ccc(O)cc1 [hordenine]
inactive: inhibition of SARS-CoV-2 cytopathic effect ([1]; 1 nM) 0.04% | inhibition of SARS-CoV-2 cytopathic effect ([1]; 8.33 nM) -0.27% | inhibition of SARS-CoV-2 cytopathic effect ([1]; 100 nM) 0.47% | inhibition of SARS-CoV-2 cytopathic effect ([1]; 833.33 nM) -2.27% | inhibition of SARS-CoV-2 cytopathic effect ([1]; 10000 nM) -0.68%
